# Results: PubChem BioAssay AID1159580 (chemical genetic matrix, 2015)
# Out of some 5,500 compounds screened, about 2,000 (36%) were called active. About 18% were inconclusive and are not listed. The list shows a part of the results. Values without a mark were called inactive. Cut-off read from the data, not from the text of the source: active = normalized growth mostly below about 0.91 (no sharp cut-off); inconclusive = no clear call, values can overlap the other calls; inactive = mostly above about 0.92.
# Experiment: chemical genetic growth profiling, strain panel (AID 1159580);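 note: tested at 20 µM; growth read once vehicle control cultures reached saturation at 30 °C; 1 = growth at the plate median or of vehicle wells; lower values mean less growth of the strain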
# Conditions: S. cerevisiae deletion strains, growth OD
# [1] = locus YDL101C, strain DUN1, hits give low values
# [2] = locus YHR030C, strain SLT2, hits give low values
smiles,measurement,setting,value
COc1nc(N)nc(SC)n1,normalized growth,"locus YAL013W, strain DEP1, hits give low values",0.995
same,normalized growth,"locus YBR229C, strain ROT2, hits give low values",1
same,normalized growth,"locus YCL061C, strain MRC1, hits give low values",0.988
same,normalized growth,[1],1
same,normalized growth,"locus YDR150W, strain NUM1, hits give low values",1
same,normalized growth,"locus YEL061C, strain CIN8, hits give low values",0.989
same,normalized growth,"locus YGR078C, strain PAC10, hits give low values",1.02
same,normalized growth,"locus YGR229C, strain SMI1, hits give low values",0.985
same,normalized growth,[2],1.05
same,normalized growth,"locus YHR087W, strain rtc3, hits give low values",0.992
same,normalized growth,"locus YJR043C, strain POL32, hits give low values",0.987
same,normalized growth,"locus YJR075W, strain HOC1, hits give low values",0.987
same,normalized growth,"locus YKL190W, strain CNB1, hits give low values",0.974
same,normalized growth,"locus YLR039C, strain RIC1, hits give low values",0.97
same,normalized growth,"locus YLR058C, strain SHM2 (second series), hits give low values",0.989
same,normalized growth,"locus YLR085C, strain ARP6, hits give low values",0.984
same,normalized growth,"locus YLR262C, strain YPT6, hits give low values",0.974
same,normalized growth,"locus YML094W, strain GIM5, hits give low values",1.12
same,normalized growth,"locus YMR219W, strain ESC1, hits give low values",0.993
same,normalized growth,"locus YMR263W, strain SAP30, hits give low values",0.984
same,normalized growth,"locus YNL128W, strain TEP1, hits give low values",0.979
same,normalized growth,"locus YNL153C, strain GIM3, hits give low values",1
same,normalized growth,"locus YNL298W, strain CLA4 (second series), hits give low values",0.98
same,normalized growth,"locus YNL322C, strain KRE1, hits give low values",1
same,normalized growth,"locus YNR030W, strain Alg12, hits give low values",1.02
same,normalized growth,"locus YOL006C, strain TOP1, hits give low values",0.978
same,normalized growth,"locus YPL055C, strain LGE1, hits give low values",1.01
same,normalized growth,"locus YPL241C, strain CIN2, hits give low values",1.14
same,normalized growth,"locus YPR135W, strain CTF4, hits give low values",1.03
COc1cc(C(=O)Oc2c(Cl)cc(Cl)cc2C=Nc2cccc([N+](=O)[O-])c2)cc(OC)c1OC,normalized growth,"locus YAR019C, strain CDC15, hits give low values",0.959
same,normalized growth,"locus YBL105C, strain PKC1, hits give low values",0.971
same,normalized growth,"locus YBR135W, strain CKS1, hits give low values",0.973
same,normalized growth,"locus YBR136W, strain MEC1, hits give low values",0.977
same,normalized growth,"locus YBR160W, strain CDC28, hits give low values",0.98
same,normalized growth,"locus YDL017W, strain CDC7, hits give low values",0.982
same,normalized growth,"locus YDL028C, strain MPS1, hits give low values",0.962
same,normalized growth,[1],0.985
same,normalized growth,"locus YDL108W, strain KIN28, hits give low values",0.971
same,normalized growth,"locus YDL132W, strain cdc53, hits give low values",0.962
same,normalized growth,"locus YDL214C, strain PRR2, hits give low values",0.607 (active)
same,normalized growth,"locus YDR052C, strain DBF4, hits give low values",0.987
same,normalized growth,"locus YDR054C, strain cdc34, hits give low values",0.956
same,normalized growth,"locus YDR226W, strain ADK1, hits give low values",0.964
same,normalized growth,"locus YDR477W, strain SNF1, hits give low values",0.626 (active)
same,normalized growth,"locus YER123W, strain YCK3, hits give low values",0.415 (active)
same,normalized growth,"locus YER133W, strain GLC7, hits give low values",0.59 (active)
same,normalized growth,"locus YFL009W, strain cdc4, hits give low values",0.958
same,normalized growth,"locus YFL029C, strain CAK1, hits give low values",0.98
same,normalized growth,"locus YFR003C, strain YPI1, hits give low values",0.976
same,normalized growth,"locus YFR019W, strain FAB1, hits give low values",0.706 (active)
same,normalized growth,"locus YFR028C, strain CDC14, hits give low values",0.965
same,normalized growth,"locus YGR040W, strain KSS1, hits give low values",0.648 (active)
same,normalized growth,"locus YGR052W, strain FMP48, hits give low values",0.561 (active)
same,normalized growth,"locus YGR092W, strain DBF2, hits give low values",0.336 (active)
same,normalized growth,[2],0.387 (active)
same,normalized growth,"locus YHR079C, strain IRE1, hits give low values",0.438 (active)
same,normalized growth,"locus YHR082C, strain KSP1, hits give low values",0.569 (active)
same,normalized growth,"locus YHR205W, strain SCH9, hits give low values",0.473 (active)
same,normalized growth,"locus YIL147C, strain SLN1, hits give low values",0.973
same,normalized growth,"locus YJL095W, strain BCK1, hits give low values",0.473 (active)
same,normalized growth,"locus YJL128C, strain PBS2, hits give low values",0.921
same,normalized growth,"locus YJL157C, strain FAR1, hits give low values",0.629 (active)
same,normalized growth,"locus YJR016C, strain ILV3, hits give low values",0.988
same,normalized growth,"locus YJR066W, strain TOR1 (second series), hits give low values",0.801
same,normalized growth,"locus YJR066W, strain TOR1, hits give low values",0.427 (active)
same,normalized growth,"locus YKL048C, strain ELM1, hits give low values",0.776 (active)
same,normalized growth,"locus YKL067W, strain YNK1, hits give low values",0.613 (active)
same,normalized growth,"locus YKL101W, strain HSL1, hits give low values",0.678 (active)
same,normalized growth,"locus YKL193C, strain SDS22, hits give low values",0.979
same,normalized growth,"locus YKL203C, strain TOR2, hits give low values",0.738
same,normalized growth,"locus YLR113W, strain HOG1, hits give low values",0.577 (active)
same,normalized growth,"locus YLR133W, strain CKI1, hits give low values",0.621 (active)
same,normalized growth,"locus YLR403W, strain SFP1, hits give low values",0.51 (active)
same,normalized growth,"locus YML070W, strain DAK1, hits give low values",0.642 (active)
same,normalized growth,"locus YMR001C, strain CDC5, hits give low values",0.981
same,normalized growth,"locus YMR205C, strain PFK2 (second series), hits give low values",0.646 (active)
same,normalized growth,"locus YMR277W, strain FCP1, hits give low values",0.972
same,normalized growth,"locus YNL006W, strain LST8, hits give low values",0.995
same,normalized growth,"locus YNL020C, strain ARK1, hits give low values",0.597 (active)
same,normalized growth,"locus YNL161W, strain CBK1, hits give low values",0.982
same,normalized growth,"locus YNL183C, strain NPR1, hits give low values",0.54 (active)
same,normalized growth,"locus YNL207W, strain RIO2, hits give low values",0.966
same,normalized growth,"locus YNL222W, strain SSU72, hits give low values",0.98
same,normalized growth,"locus YNL307C, strain MCK1 (second series), hits give low values",0.566 (active)
same,normalized growth,"locus YOL078W, strain AVO1, hits give low values",0.978
same,normalized growth,"locus YOL136C, strain PFK27, hits give low values",0.597 (active)
same,normalized growth,"locus YOR061W, strain CKA2, hits give low values",0.576 (active)
same,normalized growth,"locus YOR119C, strain RIO1, hits give low values",0.642 (active)
same,normalized growth,"locus YOR231W, strain MKK1, hits give low values",0.494 (active)
same,normalized growth,"locus YOR329C, strain SCD5, hits give low values",0.985
same,normalized growth,"locus YPL031C, strain PHO85, hits give low values",0.6 (active)
same,normalized growth,"locus YPL153C, strain RAD53, hits give low values",0.619 (active)
same,normalized growth,"locus YPL204W, strain HRR25, hits give low values",0.58 (active)
same,normalized growth,"locus YPL209C, strain IPL1, hits give low values",0.978
same,normalized growth,"locus YPL256C, strain CLN2, hits give low values",0.481 (active)
same,normalized growth,"locus YPR025C, strain CCL1, hits give low values",0.973
same,normalized growth,"locus YPR106W, strain ISR1, hits give low values",0.959
same,normalized growth,"locus YPR111W, strain DBF20, hits give low values",0.928
same,normalized growth,"strain NNK1, hits give low values",0.963
same,normalized growth,"strain TSCII, hits give low values",0.982
